Measured values reported in PMC5540273 (PLoS ONE, 2017).
Where two headings read alike, the source gives them in different places.

How the values were obtained:
SRMS = conditions: concentration: 1 μM, replicates: in singlicate; n = 1
SRPK1 = conditions: concentration: 1 μM, replicates: in singlicate; n = 1
SRPK2 = conditions: concentration: 1 μM, replicates: in singlicate; n = 1
SRPK3 = conditions: concentration: 1 μM, replicates: in singlicate; n = 1
STK16 = conditions: concentration: 1 μM, replicates: in singlicate; n = 1
STK33 = conditions: concentration: 1 μM, replicates: in singlicate; n = 1
STK35 = conditions: concentration: 1 μM, replicates: in singlicate; n = 1
STK36 = conditions: concentration: 1 μM, replicates: in singlicate; n = 1
STK39 = conditions: concentration: 1 μM, replicates: in singlicate; n = 1
SYK = conditions: concentration: 1 μM, replicates: in singlicate; n = 1
SgK110 = conditions: concentration: 1 μM, replicates: in singlicate; n = 1
TAK1 = tested on: T1, TAK1; conditions: concentration: 1 μM, replicates: in singlicate; n = 1
T1 construct: gene MAP3K7

TAOK1 = conditions: concentration: 1 μM, replicates: in singlicate; n = 1
TAOK2 = conditions: concentration: 1 μM, replicates: in singlicate; n = 1
TAOK3 = conditions: concentration: 1 μM, replicates: in singlicate; n = 1
TBK1 = conditions: concentration: 1 μM, replicates: in singlicate; n = 1
TEC = conditions: concentration: 1 μM, replicates: in singlicate; n = 1
TESK1 = conditions: concentration: 1 μM, replicates: in singlicate; n = 1
TGFBR1 = conditions: n = 1
TGFBR2 = conditions: concentration: 1 μM, replicates: in singlicate; n = 1
[1] = concentration: 1 μM, replicates: in singlicate
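Note: KINOMEscan kinase panel screen.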

COC(=O)c1cccc(NC(=O)NCCNc2ccnc(Nc3ccc(F)cc3)n2)c1 [GSK1379883]
%Inh (SRMS): 0% | %Inh (SRPK1): 17% | %Inh (SRPK2): 0% | %Inh (SRPK3): 7% | %Inh (STK16): 5% | %Inh (STK33): 0% | %Inh (STK35): 0% | %Inh (STK36): 0% | %Inh (STK39): 0% | %Inh (SYK): 5% | %Inh (SgK110): 0% | %Inh (TAK1): 0% | %Inh (TAOK1): 0% | %Inh (TAOK2): 0% | %Inh (TAOK3): 0% | %Inh (TBK1): 16% | %Inh (TEC): 0% | %Inh (TESK1): 23% | %Inh (TGFBR1; [1]): 13% | %Inh (TGFBR2): 0%

CCC(CC)(CC)n1cnc2c(N)ncnc21 [SKF-97620]
%Inh (SRMS): 22% | %Inh (SRPK1): 14% | %Inh (SRPK2): 20% | %Inh (SRPK3): 22% | %Inh (STK16): 2% | %Inh (STK33): 0% | %Inh (STK35): 0% | %Inh (STK36): 4% | %Inh (STK39): 0% | %Inh (SYK): 11% | %Inh (SgK110): 8% | %Inh (TAK1): 6% | %Inh (TAOK1): 48% | %Inh (TAOK2): 2% | %Inh (TAOK3): 22% | %Inh (TBK1): 15% | %Inh (TEC): 35% | %Inh (TESK1): 0% | %Inh (TGFBR1; [1]): 52% | %Inh (TGFBR2): 0%

CN1c2ccc(-c3ccc(C(=O)NCCO)cc3)cc2-c2[nH]ncc2S1(=O)=O
%Inh (SRMS): 0% | %Inh (SRPK1): 12% | %Inh (SRPK2): 5% | %Inh (SRPK3): 1% | %Inh (STK16): 2% | %Inh (STK33): 9% | %Inh (STK35): 26% | %Inh (STK36): 30% | %Inh (STK39): 13% | %Inh (SYK): 41% | %Inh (SgK110): 0% | %Inh (TAK1): 63% | %Inh (TAOK1): 0% | %Inh (TAOK2): 30% | %Inh (TAOK3): 0% | %Inh (TBK1): 31% | %Inh (TEC): 1% | %Inh (TESK1): 17% | %Inh (TGFBR1; [1]): 0% | %Inh (TGFBR2): 0%

COc1ccc(NC(=O)Nc2ccc(C)c(-c3ccc(C(=O)Nc4ccncc4)cc3)c2)cc1 [GSK1398475]
%Inh (SRMS): 0% | %Inh (SRPK1): 0% | %Inh (SRPK2): 0% | %Inh (SRPK3): 0% | %Inh (STK16): 0% | %Inh (STK33): 0% | %Inh (STK35): 0% | %Inh (STK36): 0% | %Inh (STK39): 0% | %Inh (SYK): 0% | %Inh (SgK110): 0% | %Inh (TAK1): 0% | %Inh (TAOK1): 0% | %Inh (TAOK2): 0% | %Inh (TAOK3): 0% | %Inh (TBK1): 6% | %Inh (TEC): 3% | %Inh (TESK1): 19% | %Inh (TGFBR1; [1]): 3% | %Inh (TGFBR2): 0%

Fc1ccc(-c2ncn(CCCNCc3ccccc3)c2-c2ccncc2)cc1
%Inh (SRMS): 0% | %Inh (SRPK1): 31% | %Inh (SRPK2): 4% | %Inh (SRPK3): 23% | %Inh (STK16): 0% | %Inh (STK33): 0% | %Inh (STK35): 0% | %Inh (STK36): 20% | %Inh (STK39): 0% | %Inh (SYK): 23% | %Inh (SgK110): 12% | %Inh (TAK1): 29% | %Inh (TAOK1): 5% | %Inh (TAOK2): 0% | %Inh (TAOK3): 0% | %Inh (TBK1): 25% | %Inh (TEC): 8% | %Inh (TESK1): 6% | %Inh (TGFBR1; [1]): 0% | %Inh (TGFBR2): 10%

Fc1cccc(COc2ccc(Nc3ncnc4sc(-c5ccc[nH]5)cc34)cc2Cl)c1 [GW707818]
%Inh (SRMS): 14% | %Inh (SRPK1): 19% | %Inh (SRPK2): 3% | %Inh (SRPK3): 0% | %Inh (STK16): 26% | %Inh (STK33): 8% | %Inh (STK35): 0% | %Inh (STK36): 0% | %Inh (STK39): 9% | %Inh (SYK): 13% | %Inh (SgK110): 0% | %Inh (TAK1): 0% | %Inh (TAOK1): 10% | %Inh (TAOK2): 8% | %Inh (TAOK3): 14% | %Inh (TBK1): 2% | %Inh (TEC): 0% | %Inh (TESK1): 5% | %Inh (TGFBR1; [1]): 37% | %Inh (TGFBR2): 3%

Cl.O=S(=O)(c1cccc(F)c1)c1ccc(Nc2ncnc3cc(Br)sc23)cc1Cl [GSK306886]
%Inh (SRMS): 0% | %Inh (SRPK1): 100% | %Inh (SRPK2): 0% | %Inh (SRPK3): 0% | %Inh (STK16): 25% | %Inh (STK33): 0% | %Inh (STK35): 0% | %Inh (STK36): 0% | %Inh (STK39): 1% | %Inh (SYK): 5% | %Inh (SgK110): 0% | %Inh (TAK1): 0% | %Inh (TAOK1): 0% | %Inh (TAOK2): 0% | %Inh (TAOK3): 0% | %Inh (TBK1): 9% | %Inh (TEC): 0% | %Inh (TESK1): 0% | %Inh (TGFBR1; [1]): 7% | %Inh (TGFBR2): 0%

CC(C)(C)OC(=O)NC1CCCN(c2cc(-c3ccc4c(N)n[nH]c4c3)nc(N)n2)C1 (stereo not shown) [GSK2286096]
%Inh (SRMS): 0% | %Inh (SRPK1): 15% | %Inh (SRPK2): 0% | %Inh (SRPK3): 0% | %Inh (STK16): 19% | %Inh (STK33): 53% | %Inh (STK35): 0% | %Inh (STK36): 0% | %Inh (STK39): 0% | %Inh (SYK): 0% | %Inh (SgK110): 0% | %Inh (TAK1): 0% | %Inh (TAOK1): 0% | %Inh (TAOK2): 0% | %Inh (TAOK3): 0% | %Inh (TBK1): 74% | %Inh (TEC): 5% | %Inh (TESK1): 0% | %Inh (TGFBR1; [1]): 0% | %Inh (TGFBR2): 0%

Clc1ccc(-c2cc(-c3c[nH]nc3-c3ccccn3)ccn2)cc1 [GW681251]
%Inh (SRMS): 0% | %Inh (SRPK1): 0% | %Inh (SRPK2): 0% | %Inh (SRPK3): 0% | %Inh (STK16): 19% | %Inh (STK33): 0% | %Inh (STK35): 0% | %Inh (STK36): 0% | %Inh (STK39): 1% | %Inh (SYK): 22% | %Inh (SgK110): 0% | %Inh (TAK1): 0% | %Inh (TAOK1): 0% | %Inh (TAOK2): 0% | %Inh (TAOK3): 0% | %Inh (TBK1): 0% | %Inh (TEC): 0% | %Inh (TESK1): 12% | %Inh (TGFBR1; 1 µM): 79% | %Inh (TGFBR2): 85%

Cn1ccc2ncnc(Oc3ccc(NC(=O)Nc4cccnc4)c(Cl)c3)c21
%Inh (SRMS): 0% | %Inh (SRPK1): 12% | %Inh (SRPK2): 0% | %Inh (SRPK3): 0% | %Inh (STK16): 3% | %Inh (STK33): 0% | %Inh (STK35): 6% | %Inh (STK36): 13% | %Inh (STK39): 0% | %Inh (SYK): 0% | %Inh (SgK110): 49% | %Inh (TAK1): 12% | %Inh (TAOK1): 0% | %Inh (TAOK2): 0% | %Inh (TAOK3): 0% | %Inh (TBK1): 5% | %Inh (TEC): 6% | %Inh (TESK1): 0% | %Inh (TGFBR1; [1]): 0% | %Inh (TGFBR2): 0%

COc1ccc(Nc2nccc(N3CCC(NC(=O)c4cccc(NC(C)=O)c4)C3)n2)cc1 (stereo not shown) [GSK1379732]
%Inh (SRMS): 9% | %Inh (SRPK1): 18% | %Inh (SRPK2): 61% | %Inh (SRPK3): 0% | %Inh (STK16): 11% | %Inh (STK33): 2% | %Inh (STK35): 0% | %Inh (STK36): 0% | %Inh (STK39): 15% | %Inh (SYK): 18% | %Inh (SgK110): 10% | %Inh (TAK1): 0% | %Inh (TAOK1): 0% | %Inh (TAOK2): 0% | %Inh (TAOK3): 0% | %Inh (TBK1): 0% | %Inh (TEC): 0% | %Inh (TESK1): 26% | %Inh (TGFBR1; [1]): 4% | %Inh (TGFBR2): 0%
